Luciferase inh: Firefly luciferase inhibition profiling of diverse chemical library using quantitative high-throughput screening | purified P. pyralis luciferase, luminescence, biochemical | Potency, µM (highest dose often 115 µM), most hits filed as inhibitors | 76,000 compounds, 2.5% hits | AID 1347043, 2019; further: on the % scale 0 is the no-effect control and ±100 the full control effect; nearly all actives have a fitted effect of over 65% in size
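Purified 10nM P. pyralis luciferase with 10uM D-luciferin and 10uM ATP in 50mM Tris acetate pH 7.5, 10mM Mg acetate, 0.01% Tween-20, 0.05% BSA. qHTS titration; luminescence read by CCD imager.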
HEK cytotox: Cytotoxic Profiling in HEK 293 Cell Line of Diverse Libraries Using Quantitative High-Throughput Screening; AID 1345083, 2018; HEK 293 viability, ATP luminescence (CellTiter-Glo), 48-72 h; Potency, µM (series often up to 115 µM), inactives show top-dose activity change, negative = cytotoxicity, hits mostly inhibitors; 94,000 compounds, 6.6% hits; further: on the % scale 0 is the no-effect control and ±100 the full control effect; nearly all actives have a fitted effect of over 60% in size
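Cells seeded first (HEK 293, 250 cells/well), then compound added by pintool. Incubation ran 48 or 72 hr at 37 degree Celsius. CellTiter-Glo was added and luminescence imaged after 10 min at room temperature.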
NIH3T3 tox: Cytotoxic Profiling in NIH 3T3 Cell Line of Diverse Libraries Using Quantitative High-Throughput Screening. 94,000 compounds, 4.3% hits. Potency, µM (doses to about 96.7 µM), inactives show at the top dose activity change, negative = cytotoxicity, usual class: inhibitors. NIH 3T3 viability, CellTiter-Glo ATP luminescence, 48-72 h; further: on the % scale 0 is the no-effect control and ±100 the full control effect; nearly all actives have a fitted effect of over 55% in size
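Cells were seeded at 400 per well, treated with pin-transferred compound, and kept 48 or 72 hr at 37 °C before CellTiter-Glo addition and luminescence imaging of cellular ATP.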
NPR1 antag: Natriuretic polypeptide receptor (hNpr1) antagonism - Primary qHTS; Atrial natriuretic peptide receptor 1 (Homo sapiens), P16066; HEK293 hNpr1 GloSensor cGMP, ANP-stimulated luminescence; Potency, µM (titrated, usually from 46.3 µM), inactives show at the top dose activity change, negative = inhibition, usual class: inhibitors; 76,000 compounds, 1.6% hits; AID 1347048, 2019; calls by dose curve; further: on the % scale 0 is the no-effect control and ±100 the full control effect; nearly all actives have a fitted effect of over 60% in size
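Compound pre-incubated 30 min at room temperature on GloSensor-loaded HEK293 cells stably carrying hNpr1 and the pGS-40F cGMP biosensor. Stimulation uses hNppA at 0.1 nM final; luminescence is taken at baseline and 20 min post-agonist.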
Npr1 antag conf: Natriuretic polypeptide receptor (hNpr1) antagonism - Confirmation; shares compounds with NPR1 antag; HEK293 hNpr1 cGMP GloSensor luminescence, ANP-stimulated; Potency, µM (highest dose often 57.6 µM), for inactives: at the top dose activity change, negative = inhibition, hits mostly inhibitors; 1,400 compounds, 76% hits; AID 1347044, 2019; calls by dose curve; further: nearly all actives have a fitted effect of over 70% in size
Npr2 selectivity: Natriuretic polypeptide receptor (hNpr2) antagonism - Subtype selectivity assay; shares compounds with NPR1 antag; HEK293 hNpr2 GloSensor cGMP luminescence, CNP-stimulated; Potency, µM (series often up to 57.6 µM), for inactives: at the highest dose activity change, negative = inhibition, actives largely listed as inhibitors; 1,400 compounds, 67% hits; calls by dose curve; further: nearly all actives have a fitted effect of over 70% in size
Target sequence (P20594 whole entry, looked up): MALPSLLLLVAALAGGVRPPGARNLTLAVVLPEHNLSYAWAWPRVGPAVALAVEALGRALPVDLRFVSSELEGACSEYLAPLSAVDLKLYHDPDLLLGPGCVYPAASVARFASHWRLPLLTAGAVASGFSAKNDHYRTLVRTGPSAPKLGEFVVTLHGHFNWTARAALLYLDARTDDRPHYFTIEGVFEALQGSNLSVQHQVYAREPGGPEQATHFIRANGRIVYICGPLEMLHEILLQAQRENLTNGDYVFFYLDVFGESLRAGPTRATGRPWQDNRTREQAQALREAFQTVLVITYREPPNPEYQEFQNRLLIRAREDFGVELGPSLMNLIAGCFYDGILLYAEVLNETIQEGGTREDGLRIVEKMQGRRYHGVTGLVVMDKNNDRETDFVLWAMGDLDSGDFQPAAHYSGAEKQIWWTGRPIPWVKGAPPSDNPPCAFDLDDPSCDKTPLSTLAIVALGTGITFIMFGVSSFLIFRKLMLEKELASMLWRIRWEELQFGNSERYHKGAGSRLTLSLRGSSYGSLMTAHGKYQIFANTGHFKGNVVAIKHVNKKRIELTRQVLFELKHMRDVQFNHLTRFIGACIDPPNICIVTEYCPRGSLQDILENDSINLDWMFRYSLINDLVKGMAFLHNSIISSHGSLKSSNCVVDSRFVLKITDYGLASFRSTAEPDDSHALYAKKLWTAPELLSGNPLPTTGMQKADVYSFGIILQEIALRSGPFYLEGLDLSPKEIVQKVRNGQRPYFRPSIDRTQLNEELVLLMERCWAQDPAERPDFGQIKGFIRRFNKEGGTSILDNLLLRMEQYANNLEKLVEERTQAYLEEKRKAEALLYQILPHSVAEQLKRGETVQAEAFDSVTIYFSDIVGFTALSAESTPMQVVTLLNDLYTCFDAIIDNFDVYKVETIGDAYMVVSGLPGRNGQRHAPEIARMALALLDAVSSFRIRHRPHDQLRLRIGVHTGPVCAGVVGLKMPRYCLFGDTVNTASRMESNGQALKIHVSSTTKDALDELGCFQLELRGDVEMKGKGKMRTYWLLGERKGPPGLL
FLuc counter: Natriuretic polypeptide receptor (hNpr1) antagonism - Confirmation firefly luciferase (FLuc) inhibition counterscreen | shares compounds with NPR1 antag | 1,400 compounds, 0.7% hits | purified FLuc enzyme, luminescence, Km substrate | Potency, µM (titrated, usually from 57.6 µM), without a hit: at the highest dose activity change, negative = inhibition, most hits filed as inhibitors | AID 1347047, 2019; further: series mostly up to about 58 µM; 0% is about no effect
GloSensor cGMP: Natriuretic polypeptide receptor (hNpr1) antagonism - Counterscreen GloSensor control cell line. shares compounds with NPR1 antag. HEK293 GloSensor cGMP, SNP-stimulated, luminescence. Potency, µM (highest dose often 57.6 µM), for inactives: at the highest dose activity change, negative = inhibition, most hits filed as inhibitors. 1,400 compounds, 69% hits. AID 1347051, 2019; calls by dose curve; further: on the % scale 0 is the no-effect control and ±100 the full control effect; nearly all actives have a fitted effect of over 70% in size
The depositor's hits bear a star; i = inactive; ? = inconclusive; · = no result given; ! = repeats disagree; [ ] = dose if it differs, or a comment. A selection: hits, their analogues and other compounds. The true share with any hit is near 11%. Unless noted, the call rests on the fitted dose curve; in most records, active means well fitted curve in the direction sought with a large enough effect; inconclusive means small, poorly fitted or top-dose-only effect, or another doubt; inactive means no such curve, though single readings can be large; an effect the other way counts as inactive or inconclusive. Potency means the concentration at half of the fitted maximal effect.

SMILES | Luciferase inh | HEK cytotox | NIH3T3 tox | NPR1 antag | Npr1 antag conf | Npr2 selectivity | FLuc counter | GloSensor cGMP
CC1=C[C@@H](CNC(=O)NC2CCCCC2)[C@H](C(C)C)C[C@H]1Cc1nc2c(C)cccc2[nH]1 | i | -9.9% | -14.2% | 3.5% | · | · | · | ·
Cc1ccc(C(=O)N2CCC(C(=O)N3CCC(N4Cc5cccn5C4=O)CC3)CC2)cc1 | · | -14.2% | -16.9% | · | · | · | · | ·
CC(=O)Nc1cc(-c2cn(C)c(=O)n3cc(COc4ccc(Cl)cc4)nc23)ccn1 | i | -49.8%[172 µM] | -40.6%[138 µM] | -13.1%[70.6 µM] | · | · | · | ·
Cc1ccc([S+](=O)([O-])N2CCC(C(=O)N3CCC(c4nc5ncccc5[nH]4)CC3)C2)cc1 (centres undefined) | · | -5.7% | 0.6% | · | · | · | · | ·
Cc1ccc(-c2cnc([C@@H]3COCCN3Cc3ccccc3F)[nH]2)cc1 | i | ? | ? | -17.4%[70.6 µM] | · | · | · | ·
CC(C)c1noc(-c2cn(C3CCN(C(=O)c4cccc(Br)c4)C3)nn2)n1 (centres undefined) | i | ? | -29.2% | 11.2µM* | 19.3µM* | 21.7µM* | 1.9% | 21.7µM*
O=C(c1ccccc1F)N1CCC(n2cc(-c3nc(-c4ccccc4)no3)nn2)C1 (centres undefined) | i | ? | ? | 14.1µM* | 21.7µM* | 21.7µM* | -13.1% | 17.2µM*
O=C(c1cccc(Cl)c1)N1CCCC(n2cc(-c3nc(-c4ccccc4)no3)nn2)C1 (centres undefined) | ? | ? | ? | 15.8µM* | 27.3µM* | 27.3µM* | -29.4% | 27.3µM*
CCN(CC)C(=O)c1csc(N2CCN(c3cccc(Cl)c3)CC2)n1 | i | ? | ? | 15.8µM* | 24.3µM* | 21.7µM* | 5.0% | 21.7µM*
O=C(CCc1nc2ccccc2s1)N1CCC(Cc2noc(-c3ccc(F)cc3)n2)C1 (centres undefined) | i | 39.8µM* | ? | 11.2µM* | 21.7µM* | 21.7µM* | -7.6% | 21.7µM*
COc1ccc(CN2C=C(C(=O)OCc3noc(-c4cccc(OC)c4)n3)C(C)=NS2(=O)=O)cc1 | i | ? | ? | ? | ? | -29.6% | 0.4% | ?
CCc1cc(N2CCCC(OCc3ccccn3)C2)n2nc(C)c(C)c2n1 (centres undefined) | i | -27.0% | -29.2% | -3.4% | · | · | · | ·
O=C(c1ccc(F)c(F)c1)N1CCC(n2cc(-c3nc(-c4ccccc4)no3)nn2)CC1 | i | ? | ? | 11.2µM* | 24.3µM* | 24.3µM* | -21.6% | 21.7µM*
COc1ccc(OCC(=O)N2CCC(Cc3nc(-c4ccc(OC)cc4)no3)CC2)cc1 | i | 12.6µM* | 14.1µM* | 10µM* | 10.9µM* | 13.7µM* | -1.7% | 12.2µM*
COc1ccc(CCNc2ncnc3c2CN(C2CCCNCC2)C(=O)CN3C)cc1 (centres undefined) | · | -1.1% | 0.1% | · | · | · | · | ·
CCCCCN(CCC(=O)NCc1ccc2c(c1)OCO2)C(=O)c1cc(C)oc1C | i | ? | 31.6µM* | 12.6µM* | ? | ? | 2.4% | 1.1%
COc1ccc(CN2C=C(C(=O)OCc3noc(-c4ccc(C)cc4)n3)C(C)=NS2(=O)=O)cc1 | i | -26.7% | ? | 10µM* | 15.3µM* | 13.7µM* | -0.2% | 12.2µM*
CCOc1ccc2c(n1)CCN(C(=O)Cc1c(C)noc1C)C2 | i | ? | ? | -10.6% | · | · | · | ·
Cc1ccc(-c2c(C(=O)NCc3cccs3)nc3sccn23)cc1 | · | ? | -11.1%[138 µM] | · | · | · | · | ·
Cc1nn2c(c1-c1ccccc1Oc1ccccc1)N(Cc1cccc(C#N)c1)CCC2 | i | 8.91µM* | 8.91µM* | 3.16µM* | 2.22µM* | 4.44µM* | -3.4%[86.2 µM] | 1.77µM*
Cc1cc(C)c(S(=O)(=O)N2CC(c3nc(-c4ccncc4)no3)C2)c(C)c1 | i | 44.7µM* | ? | 14.1µM* | 24.3µM* | 21.7µM* | -0.9% | 21.7µM*
CCOC(=O)CNC(=O)N1CC2(CCCCC2)CC1COc1ccc(OC)cc1 (centres undefined) | · | -26.2% | -29.1% | · | · | · | · | ·
O=C(c1ccc(C(F)(F)F)cc1)N1CCC2(CNc3ccccc3[S+](=O)([O-])N2)C1 (centres undefined) | i | ? | ? | ? | 21.7µM* | ? | -1.9% | 17.2µM*
COc1ccc(CN(C)C(=O)c2ccc3oc(C)cc3c2)c2cccnc12 | i | ? | ? | 5.01µM* | 6.85µM* | 6.85µM* | 1.1% | 4.32µM*
CCc1noc(CC2CCOC3(CCN(S(=O)(=O)c4cccc(OC)c4)CC3)C2)n1 (centres undefined) | i | ? | ? | 15.8µM* | 21.7µM* | 21.7µM* | -1.1% | 19.3µM*
SMILES | Luciferase inh | HEK cytotox | NIH3T3 tox | NPR1 antag | Npr1 antag conf | Npr2 selectivity | FLuc counter | GloSensor cGMP
Cc1nc(CN2CC3(CCN(C)C3)c3cc(C(=O)NCC4CC4)ccc32)cs1 (centres undefined) | i | -36.9%[172 µM] | ? | 0.8%[70.6 µM] | · | · | · | ·
O=C(c1ccccc1)N1CCc2sc(C(=O)N3CCN(c4ccccc4)CC3)cc2C1 | i | ? | ? | 10µM* | 21.7µM* | 27.3µM* | -3.6% | 21.7µM*
CCc1cc(=O)n(CC(=O)Nc2ccc(OC)cc2)c(-c2ccccc2)n1 | i | ? | ? | -3.2% | · | · | · | ·
COc1ncccc1-c1cc(C(=O)NCCN(C)C)c2c(c1)ncn2C | · | · | · | · | -12.9%[86.2 µM] | -2.3%[86.2 µM] | 5.7%[86.2 µM] | -0.8%[86.2 µM]
COc1ccc(C(=O)N2CCC(n3cc(-c4nc(-c5ccccc5)no4)nn3)CC2)cc1 | i | ? | ? | ? | 21.7µM* | 24.3µM* | -16.1% | 21.7µM*
c1ccc2ncc(CN3CCC[C@H]3c3nc(-c4ccc(OC5CCCCC5)nc4)no3)cc2c1 | i | ? | ? | ? | · | · | · | ·
